Measurements published in PubChem BioAssay (NCATS).
Where “and” joins values, the source holds several entries; their conditions need not be identical. Equal values may be shown once. Records with an inconclusive call do not appear. Calls of active or inactive are those of the source. Unless noted, the call rests on the fitted dose curve; in most records, active means well fitted curve in the direction sought with a large enough effect; inconclusive means small, poorly fitted or top-dose-only effect, or another doubt; inactive means no such curve, though single readings can be large; an effect the other way counts as inactive or inconclusive.

Legend:
[1] = target: Voltage-gated inwardly rectifying potassium channel KCNH2 (Homo sapiens) (UniProt Q12809); test: qHTS Assay for Small Molecule Inhibitors of the Human hERG Channel Activity (AID 588834);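 further: top concentration of the series differs between compounds; on the % scale 0 is the no-effect control and ±100 the full control effect; lower thallium flux fluorescence means stronger hERG block; nearly all actives have a fitted effect of over 50% in size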
Procedure, shortened: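 In hERG-transduced U2OS cells, dye-loaded for 1 hr at room temperature in dark, test compounds incubated 10 min at 37 °C before thallium stimulation. AC50 values derived by Hill modelling of concentration-response.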

[2] = target: Glutaminase kidney isoform, mitochondrial (Homo sapiens) (UniProt O94925); test: qHTS for Inhibitors of Glutaminase (GLS): LOPAC Validation (AID 624146); further: nearly all actives have a fitted effect of over 60% in size; further: potency means the concentration at half of the fitted maximal effect
Procedure, shortened: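 Assay buffer: 45 mM KH2PO4 pH 8.2, 0.02% Tween-20. hKGA acts on L-glutamine (1 mM solution added); product glutamate is reported by an oxidase/peroxidase Amplex Red coupling, with fluorescence taken at baseline and 30 min.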

[3] = qHTS of Trypanosoma Brucei Inhibitors: LOPAC Validation (AID 624147); further: 0% is about no effect
Procedure, shortened: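 Luminescent Kinase-Glo Plus end-point after 45 min room-temperature reaction of T. brucei pyruvate kinase started with 130 uM ADP (final). Buffer TEA 50 mM pH 7.2 with KCl, MgCl2, BSA, Tween-20; titration-based qHTS with fitted concentration-effect curves.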

[4] = target: Glucagon-like peptide 1 receptor (Homo sapiens) (UniProt P43220); test: qHTS of GLP-1 Receptor Agonists: LOPAC Validation (AID 624148);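 further: 0% is about no effect; higher luminescence signal means agonism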
Procedure, shortened: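 HEK293 cells stably co-expressing GLP-1R and a cAMP-responsive luciferase reporter, plated 12 hours before compound, then incubated 4-6 hr at 37 deg C. Luminescence read 12 min after detection reagent.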

[5] = qHTS of Nrf2 Activators: LOPAC Validation (AID 624149); further: 0% is about no effect
Procedure, shortened: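 AREc32_Fluc cells, 1000/well, OPTI-MEM + 5% FBS, o/n 37 deg C 5% CO2; compound pin-transfer, 24 hr 37 deg C; Steady-Glo 30 min RT, luminescence read.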

[6] = HTS Assay for Allosteric Antagonists of the Human D2 Dopamine Receptor: Hit Validation in HTRF (AID 624455); further: on the % scale 0 is the no-effect control and ±100 the full control effect
Procedure, shortened: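 HTRF read-out; cells stably expressing D1 receptor; hits scored for inhibition of D1-mediated response. Primary screen: calcium flux, force-coupled inducible Hek293 Trex D2 line, antagonism vs EC80 dopamine.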

[7] = target: Luciferin 4-monooxygenase (Photinus pyralis) (UniProt P08659); test: Biochemical firefly luciferase enzyme assay for NPC (AID 624030);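 further: purified P. pyralis luciferase at 10 nM with luciferin and ATP substrate; 0% = DMSO and -100% = full luciferase inhibition by PTC124 control; nearly all actives have a fitted effect of over 70% in size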
Procedure, shortened: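 Purified P. pyralis luciferase at 10 nM in 50 mM Tris Acetate (final), luminescence read within 5 minutes of enzyme addition to compounds. Activity normalised to PTC124 versus DMSO; concentration-response curves classed by r2, magnitude and activity.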

[8] = S16 Schwann cell PMP22 intronic element beta-lactamase assay (AID 624044; calls by dose curve; further: nearly all actives have a fitted effect of over 15% in size; further: potency means the concentration at half of the fitted maximal effect)
Procedure, shortened: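 Beta-lactamase reporter under a PMP22 intronic regulatory element in stable S16 rat Schwann cells; 24 h compound exposure. 460 nm blue signal normalized between DMSO (0%) and potassium clavulanate, with 535 nm FRET tracking viability; curves classed by r2 and response.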

[9] = S16 Schwann cell PMP22 intronic element firefly luciferase assay (AID 624032); further: nearly all actives have a fitted effect of over 30% in size; further: potency means the concentration at half of the fitted maximal effect
Procedure, shortened: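 Rat S16 Schwann cells stably carrying firefly luciferase driven by a PMP22 intronic element, in 10% FBS, treated 24 h at 37 C. ONE-Glo luminescence normalized to PTC124 control and DMSO (0%); curves classed by r2, magnitude and activity.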

[10] = qHTS assay for small molecule agonists of the antioxidant response element (ARE) signaling pathway (AID 651741; active means well fitted activation curve with a large enough effect in the signal ratio; the % refers to the signal ratio; further: potency means the concentration at half of the fitted maximal effect)
Procedure, shortened: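 HepG2 ARE-bla reporter cells, 2,000/well; 5 h settle at 37 C/5% CO2; compound pin transfer (23 nL, DMSO); 16 h at 37 C; LiveBLAzer B/G FRET substrate, 2 h RT; fluorescence intensity read.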

[11] = qHTS assay for small molecule activators of the p53 signaling pathway (AID 651743; active means well fitted activation curve with a large enough effect in the signal ratio, not every such curve was filed as active; the % refers to the signal ratio; further: potency means the concentration at half of the fitted maximal effect; on activation: % of control where 0% means no effect); conditions: HCT-116 p53RE-bla, beta-lactamase FRET ratio, 16 h; activation: stronger effect = higher value
Procedure, shortened: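 Reporter: beta-lactamase driven by p53 response elements, stably integrated in HCT-116 cells. Cells seeded at 4,000/well, 5 h preincubation, compound (DMSO) 16 h at 37 C; B/G FRET substrate 2 h RT; fluorescence intensity read.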

[12] = qHTS assay for small molecule activators of the nuclear factor-kappa B (NF-kB) signaling pathway (AID 651749; active means well fitted activation curve with a large enough effect in the signal ratio; the % refers to the signal ratio; further: % of control where 0% means no effect); conditions: NF-kB-bla ME-180 cells, beta-lactamase FRET ratio, 16 h; stronger effect = higher value
Procedure, shortened: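 NF-kB-bla ME-180 cells, 2,000/well; 23 nL compound or DMSO pinned; 16 hr, 37C/5% CO2; beta-lactamase FRET read-out.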

[13] = Cytotoxicity counterscreen for NFkB agonists and antagonists (AID 624476); further: potency means the concentration at half of the fitted maximal effect
[14] = qHTS Assay for Identification of Small Molecule Agonists for NFkB Signaling Pathway. (AID 624478);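 further: compounds tested together with TNF alpha at its EC50 of 10 pM; 0% is about no effect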
Procedure, shortened: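 Read-out: 460/530 nm emission at 405 nm excitation after 2 h LiveBLAzer loading; ME-180 NFkB-bla reporter cells exposed 5 h at 37 C to compounds with 10 pM TNF alpha final.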

[15] = qHTS Assay for Identification of Small Molecule Antagonists for NFkB Signaling Pathway. (AID 624479; calls by dose curve;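 further: pathway stimulated with TNF alpha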; further: potency means the concentration at half of the fitted maximal effect)
[16] = Cell Proliferation Assay against the TMD8 Cell Line (AID 651645); conditions: TMD8 DLBCL cell line proliferation/viability; at 46.1 µM (top of the series);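 further: cells exposed to compound for 48 h before reading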
Procedure, shortened: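 TMD8 ABC DLBCL cells, 500 per well in phenol red-free RPMI with 5% FBS, were treated with compound by pin transfer and incubated 48 hours at 37C, 5% CO2. Viability was read by CellTiter-Glo luminescence, normalised to DMSO (100%) and 9.2 uM bortezomib (0%).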

[17] = Cell Proliferation Assay against the HBL1 Cell Line (AID 651646); conditions: HBL1 DLBCL cells; at 46.1 µM (top of the series);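 further: cells exposed to compound for 48 h before reading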
Procedure, shortened: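 HBL1, 500 cells/well, RPMI no phenol red + 5% FBS; cpd pinned, 48 h 37C/5% CO2; CellTiter-Glo, 15 min RT, luminescence. % activity: DMSO = 100%, bortezomib 9.2 uM final = 0%.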

[18] = Cell Proliferation Assay against the TMD8 Cell Line (Caspase readout at 8 hrs) (AID 651713); further: potency means the concentration at half of the fitted maximal effect
Procedure, shortened: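 Apoptosis readout: caspase 3/7 luminescence (Caspase-Glo), 15 min RT. Cells: TMD8, 500/well, RPMI + 5% FBS, no phenol red. Exposure 8 h, 37C. % activity vs DMSO = 0, bortezomib 9.2 uM final = 100.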

[19] = S16 Schwann cell viability assay (CellTiter-Glo assay) (AID 624031); further: potency means the concentration at half of the fitted maximal effect; nearly all actives have a fitted effect of over 70% in size
Procedure, shortened: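 Native S16 rat Schwann cells, 500-750 cells/well in DMEM with 10% FBS, dosed with compound after overnight culture and incubated 24h at 37 degree Celsius/5% CO2. Viability by CellTiter-Glo luminescence; % activity normalized to no-cell wells and DMSO-treated cells.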

Chain of Luciferin 4-monooxygenase (Photinus pyralis) (P08659 whole entry, looked up): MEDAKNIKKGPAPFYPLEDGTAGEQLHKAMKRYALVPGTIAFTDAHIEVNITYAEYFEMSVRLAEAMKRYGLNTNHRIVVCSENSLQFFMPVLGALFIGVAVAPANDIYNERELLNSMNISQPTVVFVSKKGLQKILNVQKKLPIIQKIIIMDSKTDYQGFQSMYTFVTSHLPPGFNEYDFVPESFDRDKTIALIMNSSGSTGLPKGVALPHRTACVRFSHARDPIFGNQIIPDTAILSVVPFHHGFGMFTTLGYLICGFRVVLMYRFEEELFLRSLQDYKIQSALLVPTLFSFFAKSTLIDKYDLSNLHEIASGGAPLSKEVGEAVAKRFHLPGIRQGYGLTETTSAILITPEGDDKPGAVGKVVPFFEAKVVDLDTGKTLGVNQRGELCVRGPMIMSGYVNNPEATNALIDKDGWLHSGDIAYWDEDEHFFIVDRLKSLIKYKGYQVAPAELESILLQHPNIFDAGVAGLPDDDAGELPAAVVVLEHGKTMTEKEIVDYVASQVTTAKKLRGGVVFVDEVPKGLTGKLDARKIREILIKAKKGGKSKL
Chain of Glucagon-like peptide 1 receptor (Homo sapiens) (P43220 whole entry, looked up): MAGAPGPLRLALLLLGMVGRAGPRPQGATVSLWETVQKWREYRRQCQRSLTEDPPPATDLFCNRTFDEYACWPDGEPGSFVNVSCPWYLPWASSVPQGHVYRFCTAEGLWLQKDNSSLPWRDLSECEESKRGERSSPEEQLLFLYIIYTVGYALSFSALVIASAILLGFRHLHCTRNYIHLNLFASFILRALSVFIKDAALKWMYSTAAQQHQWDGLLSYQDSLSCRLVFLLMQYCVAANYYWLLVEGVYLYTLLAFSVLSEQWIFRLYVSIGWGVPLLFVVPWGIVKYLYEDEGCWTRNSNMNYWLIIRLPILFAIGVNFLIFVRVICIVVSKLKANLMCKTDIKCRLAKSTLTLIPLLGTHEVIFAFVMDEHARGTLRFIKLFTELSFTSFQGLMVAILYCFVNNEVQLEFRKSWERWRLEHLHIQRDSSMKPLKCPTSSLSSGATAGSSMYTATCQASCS
Chain of Glutaminase kidney isoform, mitochondrial (Homo sapiens) (O94925 whole entry, looked up, canonical isoform): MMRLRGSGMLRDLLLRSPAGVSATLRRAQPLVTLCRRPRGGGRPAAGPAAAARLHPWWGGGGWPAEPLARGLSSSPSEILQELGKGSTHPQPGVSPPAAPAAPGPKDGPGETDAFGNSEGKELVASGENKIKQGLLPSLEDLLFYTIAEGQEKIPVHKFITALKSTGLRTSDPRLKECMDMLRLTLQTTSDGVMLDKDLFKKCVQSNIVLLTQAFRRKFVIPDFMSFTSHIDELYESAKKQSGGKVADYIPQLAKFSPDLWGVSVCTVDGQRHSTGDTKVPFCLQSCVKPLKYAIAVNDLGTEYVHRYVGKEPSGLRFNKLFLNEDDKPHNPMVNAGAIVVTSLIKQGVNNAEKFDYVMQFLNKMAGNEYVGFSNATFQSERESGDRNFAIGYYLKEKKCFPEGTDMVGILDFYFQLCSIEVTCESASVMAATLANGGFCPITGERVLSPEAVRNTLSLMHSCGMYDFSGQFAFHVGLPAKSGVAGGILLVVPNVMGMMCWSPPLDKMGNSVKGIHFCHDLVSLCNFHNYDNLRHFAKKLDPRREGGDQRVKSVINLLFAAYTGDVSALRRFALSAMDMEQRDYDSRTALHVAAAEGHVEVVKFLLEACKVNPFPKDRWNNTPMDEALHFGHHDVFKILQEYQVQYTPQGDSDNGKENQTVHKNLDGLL
Chain of Voltage-gated inwardly rectifying potassium channel KCNH2 (Homo sapiens) (Q12809 whole entry, looked up): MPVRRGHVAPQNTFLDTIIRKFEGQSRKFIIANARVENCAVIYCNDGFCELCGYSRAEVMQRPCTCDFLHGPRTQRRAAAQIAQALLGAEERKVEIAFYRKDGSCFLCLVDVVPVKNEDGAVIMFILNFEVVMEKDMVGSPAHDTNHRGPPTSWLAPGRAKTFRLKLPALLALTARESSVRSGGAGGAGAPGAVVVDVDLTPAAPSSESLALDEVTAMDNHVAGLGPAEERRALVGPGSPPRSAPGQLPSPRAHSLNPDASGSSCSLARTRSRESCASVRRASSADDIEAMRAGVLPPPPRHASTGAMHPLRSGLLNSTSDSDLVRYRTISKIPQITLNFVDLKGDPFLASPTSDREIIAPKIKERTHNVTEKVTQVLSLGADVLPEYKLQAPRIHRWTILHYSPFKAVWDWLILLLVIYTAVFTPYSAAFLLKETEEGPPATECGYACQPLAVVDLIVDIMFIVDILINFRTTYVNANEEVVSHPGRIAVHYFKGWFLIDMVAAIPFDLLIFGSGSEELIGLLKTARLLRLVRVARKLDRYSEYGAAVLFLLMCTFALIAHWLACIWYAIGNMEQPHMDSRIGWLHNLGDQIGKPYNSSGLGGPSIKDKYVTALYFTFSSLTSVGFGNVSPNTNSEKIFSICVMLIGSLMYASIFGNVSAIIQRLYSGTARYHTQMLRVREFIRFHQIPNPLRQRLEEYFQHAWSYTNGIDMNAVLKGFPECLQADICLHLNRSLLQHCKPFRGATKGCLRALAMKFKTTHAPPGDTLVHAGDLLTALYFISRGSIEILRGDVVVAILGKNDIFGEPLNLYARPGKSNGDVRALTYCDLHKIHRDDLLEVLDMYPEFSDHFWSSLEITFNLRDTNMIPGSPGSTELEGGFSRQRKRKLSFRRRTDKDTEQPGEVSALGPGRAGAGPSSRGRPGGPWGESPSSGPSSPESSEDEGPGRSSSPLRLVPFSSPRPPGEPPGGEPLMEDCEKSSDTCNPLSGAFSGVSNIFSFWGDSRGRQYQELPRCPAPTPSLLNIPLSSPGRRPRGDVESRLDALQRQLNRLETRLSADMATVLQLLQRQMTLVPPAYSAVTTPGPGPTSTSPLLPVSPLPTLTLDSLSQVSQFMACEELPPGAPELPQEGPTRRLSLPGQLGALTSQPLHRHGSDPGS

C[C@@H]1O[C@@H](O[C@H]2C[C@@H](O)[C@]3(CO)[C@H]4[C@H](O)C[C@]5(C)[C@@H](C6=CC(=O)OC6)CC[C@]5(O)[C@@H]4CC[C@]3(O)C2)[C@H](O)[C@H](O)[C@H]1O
Potency [1]: inactive
Potency [2]: inactive
outcome [3]: inactive
outcome [4]: inactive
outcome [5]: inactive
Potency [6]: inactive

CN1C[C@H](CNC(=O)OCc2ccccc2)C[C@@H]2c3cccc4c3c(cn4C)C[C@H]21
Potency [7]: inactive
Potency [8]: inactive
outcome [3]: inactive
outcome [4]: inactive
outcome [5]: inactive
Potency [6]: inactive

CC(COc1ccccc1)N(CCCl)Cc1ccccc1 (stereo unspecified)
Potency [9]: 0.114 µM (active)
Potency [10]: 48.6 µM (active) and 42.2 µM (active)

N[C@@H](Cc1ccc(N(CCCl)CCCl)cc1)C(=O)O
Potency [7]: inactive
Potency [9]: 9.07 µM (active)
Potency [10]: 54.5 µM (active) and 42.2 µM (active)
Potency [11]: 39.8 µM (active) and 25.1 µM (active)
activation [12]: 3.45% (inactive) and -0.304% (inactive)

CN1CCN(C2=Nc3cc(Cl)ccc3Nc3ccccc32)CC1
Potency [7]: inactive

O=c1[nH]cc(F)c(=O)[nH]1
Potency [8]: 5.62 µM (active)
Potency [11]: 3.98 µM (active)

COc1cc2c(c(OC)c1OC)-c1ccc(OC)c(=O)cc1[C@@H](NC(C)=O)CC2
Potency [9]: 0.102 µM (active)
Potency [8]: 0.0891 µM (active)
Potency [10]: 75 nM (active)

CNC(=O)c1ccc(N2C(=S)N(c3ccc(C#N)c(C(F)(F)F)c3)C(=O)C23CCC3)cc1F
Potency [13]: inactive
outcome [14]: inactive
Potency [15]: inactive
viability (% of control) [16]: 71.2%
viability, percent of control [17]: 77.6%
Potency [18]: inactive

CC(=O)Nc1nnc(S(N)(=O)=O)s1
Potency [9]: inactive

CC(C)C(=O)Nc1ccc([N+](=O)[O-])c(C(F)(F)F)c1
Potency [10]: 61.1 µM (active) and 66.8 µM (active)

Cc1c(OCC(F)(F)F)ccnc1CS(=O)c1nc2ccccc2[nH]1 (stereo unspecified)
Potency [9]: inactive

CN1CCc2cccc3c2[C@H]1Cc1ccc(O)c(O)c1-3
Potency [19]: 32.2 µM (active)

CO[C@@H](C(=O)N1Cc2[nH]nc(NC(=O)c3ccc(N4CCN(C)CC4)cc3)c2C1)c1ccccc1
Potency [15]: 11.9 µM (active)
viability, percent of control [17]: 77.1%
Potency [18]: 16.6 µM (active)

CN(C)CCN(C)CCc1ccc(Cl)c(Cl)c1
Potency [13]: inactive
outcome [14]: inactive
viability (% of control) [16]: 74%
viability, percent of control [17]: 73.4%
Potency [18]: inactive

COc1cc(Nc2c(C#N)cnc3cc(OCCCN4CCN(C)CC4)c(OC)cc23)c(Cl)cc1Cl
Potency [18]: 20.9 µM (active)

O=C(O)C(=O)c1cn(Cc2ccccc2)c2ccc(-c3ccc(OC(F)(F)F)cc3)cc12
Potency [13]: 18.7 µM (active)
outcome [14]: inactive
Potency [15]: 16.8 µM (active)
viability (% of control) [16]: 75.1%
viability, percent of control [17]: 68.4%
Potency [18]: inactive

C[C@H]1O[C@@H](O[C@H]2[C@@H](O)C[C@H](O[C@H]3[C@@H](O)C[C@H](O[C@H]4CC[C@@]5(C)[C@H](CC[C@@H]6[C@@H]5CC[C@]5(C)[C@@H](C7=CC(=O)OC7)CC[C@]65O)C4)O[C@@H]3C)O[C@@H]2C)C[C@H](O)[C@@H]1O
activation [11]: -10.8% (inactive)
activation [12]: -1.01% (inactive)

Cc1sc2c(c1C)C(c1ccc(Cl)cc1)=N[C@@H](CC(=O)OC(C)(C)C)c1nnc(C)n1-2
Potency [13]: inactive
outcome [14]: inactive
viability (% of control) [16]: 2.73%
viability, percent of control [17]: 13.5%
Potency [18]: 23.5 µM (active)

CS(=O)c1ccc(-c2nc(-c3ccc(F)cc3)c(-c3ccncc3)[nH]2)cc1 (stereo unspecified)
viability (% of control) [16]: 92.2%
viability, percent of control [17]: 100%

COC[C@H]1OC(=O)c2coc3c2[C@@]1(C)C1=C(C3=O)C2CCC(=O)[C@@]2(C)C[C@H]1OC(C)=O (stereo partly specified)
Potency [2]: 11.2 µM (active)
outcome [3]: inactive
outcome [4]: inactive
outcome [5]: inactive
Potency [6]: inactive
outcome [14]: inactive
Potency [15]: 13.3 µM (active)
viability (% of control) [16]: 17.1%
viability, percent of control [17]: 61.7%
Potency [18]: 23.5 µM (active)
